Consider 30 compounds from PubChem BioAssay (NCI).

Each structure is given as a SMILES string. About 83,000 compounds went through this panel and 20% of them were active in at least one assay; those are over-represented in the sample as a whole.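 Single-concentration screen, 48 h exposure, 96-well plates. Endpoint: percent growth. Below 10 = active.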 A number with no mark means an inactive call. Calls of active or inactive are those of the source.

Assay in all cases: NCI-60 one-dose screen, 48 h (100 = growth as untreated, 0 = no growth, -100 = all killed)
Common to all, as to conditions: 10 µM unless noted

The test system of assay [1] is T-47D breast.
Assay [2] has as its system BT-549 breast.
The subject of assay [3] is MDA-MB-435 melanoma.
The subject of assay [4] is SW-620 colon.
Assay [5] relates to MCF7 breast.
The test system of assay [6] is HCT-116 colon.
The test system of assay [7] is HCC-2998 colon.
The test system of assay [8] is KM12 colon.

For `Cc1ccc(-c2c3c(N)nc(-c4ccncc4)nc3nc3c2c(C)nn3-c2ccccc2)cc1`, the growth in assay [1] was 35.6%; in assay [2], 59.4%; in assay [3], 31.4%; in assay [4], 39.5%; in assay [5], 1.86% (active); in assay [6], 12.7%. Besides, the growth was 99.8% in assay [7] and 74.7% in assay [8].

For the compound `O=C(O)c1ccc(CNS(=O)(=O)c2ccc3ccccc3c2)cc1`, the growth was 100% in assay [1]; 104% in assay [2]; 110% in assay [3]; 99.8% in assay [4]; 107% in assay [5]; 109% in assay [6]. In addition, the results for the growth in assay [7] and in assay [8] were 271% and 101%, respectively.

Consider `Cc1ccc(C2=Nc3c(ccc4c(C)c(C)c(=O)oc34)OC2)cc1`, for which the growth in assay [1] is 89.8%; in assay [2] it was 94%; in assay [3], 104%; in assay [4], 108%; in assay [5], 115%; in assay [6], 95.5%. Besides, the growth in assay [7] is 96.1%; in assay [8] it was 97.8%.

Turning to `O=C(Nc1ccccc1)P(=O)(O)c1ccccc1`, the growth in assay [1] was 113%; in assay [2], 110%; in assay [3], 111%; in assay [4] it was 101%; in assay [5], 96.8%; in assay [6], 98.1%. Further, the growth is 97.3% in assay [7] and 99.8% in assay [8].

Turning to `COC(=O)[C@H](Cc1cn(C)cn1)NC(=O)[C@H](Cc1ccccc1)NC(=O)Nc1cc(C(F)(F)F)cc(C(F)(F)F)c1`, the growth is -55.3% [100 µM] (active) in assay [1]; -95.5% [100 µM] (active) in assay [2]; -85.4% [100 µM] (active) in assay [3]; -46.2% [100 µM] (active) in assay [4]; -60.8% [100 µM] (active) in assay [5]; -91.5% [100 µM] (active) in assay [6]. The figures for the growth in assay [7] and in assay [8] were -86.9% [100 µM] (active) and -92.2% [100 µM] (active), respectively.

Take `COc1cc(C2CC(C3C(=O)N(C)C(=O)N(C)C3=O)=NN2c2cc(Cl)cc(Cl)c2)cc(OC)c1OC` (stereo not given): the growth in assay [1] is 79.4%; in assay [2], 99.2%; in assay [3], 98%; in assay [4], 94.7%; in assay [5] it was 90.4%; in assay [6], 87.3%. The growth is 87.7% in assay [7] and 91.8% in assay [8].

As to `CCCCCCCCCCOC(C)=O`, the growth in assay [1] was 100%; in assay [2], 118%; in assay [3], 106%; in assay [4], 106%; in assay [5], 93.6%; in assay [6], 112%. Further, the values for the growth in assay [7] and in assay [8] were 109% and 113%, respectively.

With `CC(=O)c1ccccc1NC(=O)C(C)(c1ccccc1)c1ccccc1`, the growth in assay [1] is 67.7%; in assay [2], 75.7%; in assay [3], 98.6%; in assay [4], 93.4%; in assay [5], 102%; in assay [6] it was 42.1%. In addition, the growth is 108% in assay [7] and 85% in assay [8].

On to `COc1ccc(C2=NN(C(C)=O)C(c3c(C)nn(-c4ccccc4)c3N3CCOCC3)C2)cc1` (stereo not given), for which the growth was 93.3% in assay [1]; 77% in assay [2]; 97.2% in assay [3]; 96.6% in assay [4]; 91.7% in assay [5]; 82.3% in assay [6]. Also, the results for the growth in assay [7] and in assay [8] were 102% and 100%, respectively.

For `C/C(=C\CCc1ccoc1)CC/C=C(\C)CCCC1COC(=O)C1` (stereo not given), the growth in assay [1] was 87.7%; in assay [2] it was 108%; in assay [3], 88.8%; in assay [4], 103%; in assay [5], 90.6%; in assay [6], 98.2%. The growth was 107% in assay [7] and 93.3% in assay [8].

Turning to `Cc1sc2nc(NCc3ccccc3)[nH]c(=O)c2c1C`, the growth in assay [1] is 31.6%; in assay [2], 53.9%; in assay [3], -31% (active); in assay [4], 26%; in assay [5] it was 31%; in assay [6], 24.5%. For the same compound, the growth in assay [7] was 87.7%; in assay [8], 36.2%.

Regarding `Oc1c(Cl)cc(Cl)c(Cl)c1Cc1c(O)c(Cl)cc(Cl)c1Cl`, the growth is 33.8% in assay [1]; 17.2% in assay [2]; 10.4% in assay [3]; 16.7% in assay [4]; 10.3% in assay [5]; 3.93% (active) in assay [6]. For the same compound, the values for the growth in assay [7] and in assay [8] were 7.48% (active) and 8.09% (active), respectively.

`OCCCc1n(Cc2ccc3ccccc3c2)c2ccccc2[n+]1Cc1ccc2ccccc2c1`: the growth in assay [1] was 13.2%; in assay [2] it was 5.33% (active); in assay [3] it was 0.65% (active); in assay [4], 19.3%; in assay [5], 9.45% (active); in assay [6], 10.4%. The growth is 12.5% in assay [7] and -20.9% (active) in assay [8].

For the compound `CC(=O)OC1Oc2cc(C)c(C)cc2-c2oc(=O)c(-c3ccccc3)cc21` (stereo not given), the growth in assay [1] was 43.8%; in assay [2], 24.9%; in assay [3], -19.6% (active); in assay [4], 16.3%; in assay [5] it was 10.9%; in assay [6], 14%. Also, the growth is 41.4% in assay [7] and 7.26% (active) in assay [8].

For `CCOC(CNCc1cc(C)c2[nH]c3ccccc3c2c1C)OCC`, the growth in assay [1] was 84.9%; in assay [2], 76.4%; in assay [3], 92.3%; in assay [4], 95.1%; in assay [5], 81.3%; in assay [6] it was 53.5%. In addition, the growth in assay [7] was 45.1%; in assay [8], 94.4%.

`CN1CCN(CCCOc2ccc3ncnc(Nc4ccc(OCc5cccc(F)c5)c(Cl)c4)c3c2)CC1`: the growth in assay [1] is -15.6% (active); in assay [2], 72%; in assay [3], -88.4% (active); in assay [4], -78.7% (active); in assay [5], -69.2% (active); in assay [6], -87.9% (active). Also, the growth in assay [7] is -80.9% (active); in assay [8], -56% (active).

Turning to `Cc1cc(C)c2c(N)c3cccc(C)c3nc2n1`, the growth in assay [1] was -3.39% (active); in assay [2], 0.0119% (active); in assay [3], 2.84% (active); in assay [4] it was -1.92% (active); in assay [5] it was 6.02% (active); in assay [6], -39.4% (active). Also, the growth in assay [7] is -38.7% (active); in assay [8], 6.37% (active).

For the compound `NC(=O)c1cc(Br)cc(Br)c1NS(=O)(=O)c1ccccc1`, the growth in assay [1] is 99.2%; in assay [2], 103%; in assay [3] it was 111%; in assay [4], 101%; in assay [5], 99%; in assay [6], 100%. Further, the growth in assay [7] and in assay [8] was 106% throughout.

For the compound `O=C1c2cccc(NCCN=Cc3ccccc3O)c2C(=O)c2c(NCCN=Cc3ccccc3O)cccc21`, the growth in assay [1] was 18%; in assay [2], 49%; in assay [3], 24.7%; in assay [4], 0.678% (active); in assay [5], 3.69% (active); in assay [6], 7.91% (active). For the same compound, the growth in assay [7] is 2.57% (active); in assay [8], 6.07% (active).

In the case of `O=C(O)CNC(=O)C1(N2C(=O)c3ccccc3C2=O)CCCC1`, the growth in assay [1] was 102%; in assay [2] it was 101%; in assay [3], 96.3%; in assay [4], 110%; in assay [5] it was 92%; in assay [6], 103%. The growth in assay [7] was 104%; in assay [8] it was 118%.

As to `COc1cc(C2CC(C3C(=O)N(C)C(=O)N(C)C3=O)=NN2C=O)cc(OC)c1OC` (stereo not given), the growth was 83.8% in assay [1]; 106% in assay [2]; 101% in assay [3]; 97.7% in assay [4]; 97.6% in assay [5]; 102% in assay [6]. For the same compound, the values for the growth in assay [7] and in assay [8] were 100% and 102%, respectively.

For `O=C(Nc1nc2ccc(OC(F)(F)F)cc2s1)c1ccc(F)cc1`, the growth in assay [1] is -10.8% (active); in assay [2] it was 39.2%; in assay [3], 15.1%; in assay [4], 13.3%; in assay [5] it was -0.0548% (active); in assay [6] it was -28% (active). The results for the growth in assay [7] and in assay [8] were 3.77% (active) and 2.23% (active), respectively.

Consider `O=C(COc1cccc(/C=C2\Cc3ccccc3C2=O)c1)c1ccc(Cl)cc1`, for which the growth in assay [1] was 80%; in assay [2], 99.4%; in assay [3], 114%; in assay [4], 97.2%; in assay [5], 78%; in assay [6], 100%. The growth in assay [7] is 102%; in assay [8] it was 105%.

Take `CCCCOP(=O)(OCCCC)C(C(=O)OCC)C(CC(=O)OCC)C(=O)OCC` (stereo not given): the growth is 114% in assay [1]; 114% in assay [2]; 104% in assay [3]; 106% in assay [4]; 93.1% in assay [5]; 112% in assay [6]. Also, the growth in assay [7] is 109%; in assay [8], 111%.

As to `CC12CCC3C(=CCc4cc(O)ccc43)C1CCC2=O` (stereo not given), the growth in assay [1] is 104%; in assay [2], 99.5%; in assay [3], 73%; in assay [4], 106%; in assay [5], 120%; in assay [6] it was 102%. The growth in assay [7] was 111%; in assay [8], 108%.

Consider `C[N+]1(C)C2CC[C@@H]1CC(OC(=O)C(O)c1ccccc1)C2` (stereo not given in full), for which the growth was 109% in assay [1]; 99.6% in assay [2]; 99.1% in assay [3]; 109% in assay [4]; 106% in assay [5]; 102% in assay [6]. Also, the growth in assay [7] was 96.6%; in assay [8], 109%.

Take `COc1ccc2c(c1)[n+](=O)c(/C=C/C(=O)c1cc(OC)c(OC)c(OC)c1)c(C)n2[O-]`: the growth in assay [1] was 28.3%; in assay [2] it was 73.3%; in assay [3] it was 34.6%; in assay [4], 21.7%; in assay [5] it was 18.1%; in assay [6], 17.9%. Further, the results for the growth in assay [7] and in assay [8] were 112% and 80.9%, respectively.

As for `COc1cnc2c(c1)C(=O)c1c-2n(CCCN2CCOCC2)c(=O)c2cc(F)ccc12`, the growth was -16% (active) in assay [1]; 13.3% in assay [2]; -14.2% (active) in assay [3]; 6.66% (active) in assay [4]; 1.93% (active) in assay [5]; -77.1% (active) in assay [6]. For the same compound, the values for the growth in assay [7] and in assay [8] were 13.2% and -14.4% (active), respectively.

`O=C(O)C1C(c2ccccc2)c2ccccc2C(O)C1CO` (stereo not given): the growth in assay [1] was 115%; in assay [2], 103%; in assay [3] it was 116%; in assay [4], 106%; in assay [5], 97%; in assay [6], 101%. Further, the growth in assay [7] was 106%; in assay [8] it was 117%.

Regarding `CC(C)N(Cc1ccccc1)c1c(Cl)ssc1=O`, the growth in assay [1] was 98.9%; in assay [2], 90.9%; in assay [3], 108%; in assay [4], 110%; in assay [5], 101%; in assay [6], 99.9%. The values for the growth in assay [7] and in assay [8] were 113% and 106%, respectively.
